Source: PubChem (National Center for Advancing Translational Sciences (NCATS))
Only a selection was taken, and hits are over-represented in it overall.
PKM2 inh: inhibitors of human pyruvate kinase M2. purified PKM2, ATP generation, Kinase-Glo luminescence. Potency, µM (doses to about 57.5 µM), most hits filed as inhibitors. P14618. hit rate 0.058% among 260,000; active = well fitted inhibition curve with a large enough effect; also: nearly all actives have a fitted effect of over 60% in size
Target sequence (P14618 whole entry, looked up): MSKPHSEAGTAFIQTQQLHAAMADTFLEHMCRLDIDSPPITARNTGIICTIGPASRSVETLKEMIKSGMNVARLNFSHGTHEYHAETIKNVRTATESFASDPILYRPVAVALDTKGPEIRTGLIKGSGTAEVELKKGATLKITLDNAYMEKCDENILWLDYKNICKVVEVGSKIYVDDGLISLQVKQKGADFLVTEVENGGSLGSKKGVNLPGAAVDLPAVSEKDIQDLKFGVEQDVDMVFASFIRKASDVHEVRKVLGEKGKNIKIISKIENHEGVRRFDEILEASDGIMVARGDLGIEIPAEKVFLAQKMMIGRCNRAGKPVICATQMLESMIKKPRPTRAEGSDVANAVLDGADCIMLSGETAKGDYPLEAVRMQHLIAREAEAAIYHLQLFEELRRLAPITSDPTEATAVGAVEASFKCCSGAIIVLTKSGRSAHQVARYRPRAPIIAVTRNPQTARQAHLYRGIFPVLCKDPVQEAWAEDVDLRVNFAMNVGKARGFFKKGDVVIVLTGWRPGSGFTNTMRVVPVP
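Coupled luciferase luminescence (Kinase-Glo) detects ATP generated from 0.1 mM ADP and 0.5 mM PEP in imidazole buffer pH 7.2 with KCl, MgCl2; 1 h at room temperature. Enzyme at intermediate activity; normalized to uninhibited and no-enzyme controls.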
Each line names hits and unclear results; the compound was inactive in the other large screens.

CC(=O)c1c(C)[nH]c(C(=O)Nc2ccc(F)c(F)c2F)c1C	none
c1ccc(-c2cc3n(c2)CCc2ccccc2-3)cc1	none
C/C=C/C=C\C(=O)Nc1cccc(C2=NOC3(C2)C[C@@H](C(N)=O)N(C(=O)c2cc([N+](=O)[O-])cc([N+](=O)[O-])c2C)C3)c1 (stereo not given in full)	none
COc1ccc(CCN2CC(C(=O)N(C)Cc3c(C)n[nH]c3C)CCC2=O)cc1 (stereo not given)	none
Cc1cc(NC(=O)CSc2nc3c(cc2C#N)CCCC3)no1	none
COc1ccc(NC(=O)c2ccc(NC(=O)CSc3nccc(=O)[nH]3)cc2)cc1	none
CCOc1ccc(CNc2cccc(SC)c2)cc1	none
Cc1ccc(S(=O)(=O)Nc2ccccc2CNC2CCCCC2)cc1	none
COc1ccc(C(NC(=O)/C=C/c2ccco2)c2ccc(OC)c(OC)c2)cc1OC	none
Cc1ccc(-n2[nH]c(C)c(/C=N/n3c(C)nc4ccccc4c3=O)c2=O)cc1	PKM2 inh 13µM
Cc1ccc(-c2ccc(SCC(=O)Nc3cc(C)on3)nn2)cc1	none
CCCC(=O)Nc1ccc(Cl)c(NC(=O)c2cccc(OC)c2)c1	none
Cc1cc(C)c2c(N)c(-c3nc4ccccc4[nH]3)sc2n1	none
FC(F)(F)c1cnc(N2CCCN(C(=S)Nc3ccccc3)CC2)c(Cl)c1	none
O=c1ccc2cc(S(=O)(=O)NCc3ccccc3)ccc2[nH]1	none
O=C(Nc1ccccn1)c1cc2ccccc2o1	PKM2 inh 13µM
O=S(=O)(c1ccc(OCC2CO2)cc1)c1ccc(OCC2CO2)cc1 (stereo not given)	none
Cc1nc2cc(NCc3ccccc3O)ccc2n1Cc1ccccc1	none
O=C(NCc1cccs1)c1cc2ccccc2o1	none
Cc1ccc(C2=C/C(=C/c3cccnc3)C(=O)O2)c(C)c1	none
CCN(C(=O)CSc1cc(C)c2cccc(C)c2n1)C1CCS(=O)(=O)C1 (stereo not given)	none
COc1cc(/C=N\Nc2nc(-c3ccc(C)cc3)c(NC(C)=O)s2)ccc1O	none
CCOC(=O)N1CCN(S(=O)(=O)c2ccc(OCC)cc2)CC1	none
Cc1ccc(CNC(=O)Cn2ccc3cc(S(=O)(=O)N4CCCC4)ccc32)o1	none
Cc1ccc(C(=O)OCn2ncc(Cl)c(Cl)c2=O)cc1	none
COCCCNC(=S)N1CCN(S(=O)(=O)c2ccc(OC)cc2)CC1	none
O=S(=O)(Nc1ccc(-n2cnnn2)cc1)c1ccc(F)c(F)c1F	none
Clc1ccccc1Nc1nnc(-c2ccncc2)s1	PKM2 inh 12.6µM
c1ccc(-c2noc(-c3ccc4c(c3)OCO4)n2)nc1	PKM2 inh 8.9µM
CCNc1sc(C(=O)c2cccs2)c(N)c1-c1nc2ccccc2s1	none
Cc1ccc(C(=O)/C=C/C(=O)c2ccc(C)cc2)cc1	none
CCn1c(C)nc2cc(-c3nc4n(n3)Cc3ccccc3-4)ccc21	PKM2 inh 16µM
COc1ccc(-c2[nH]ncc2CNCCn2cccn2)c(F)c1	none
CCN(CC)S(=O)(=O)c1ccc(OC)c(NC(=O)c2cc(C)on2)c1	none
COc1cccc(CNC(=O)N2CCN(S(=O)(=O)c3ccc(C)cc3)CC2)c1	none
Cc1nc([N+](=O)[O-])cn1CC(O)c1ccc(-c2ccccc2)cc1 (stereo not given)	none
COc1ccc(N=Nc2n(C)c3ccccc3[n+]2C)cc1	PKM2 inh 12.6µM
C=CCNC(=O)/C(C#N)=C/c1ccc(OS(=O)(=O)c2ccc(C)cc2)c(OC)c1	none
Cc1ccc(CNC(=O)CC2(CC3=NS(=O)(=O)c4ccccc4N3)CCCC2)cc1	none
Cc1ccc(C=C2C(=O)c3ccccc3C2=O)o1	PKM2 inh 14µM
O=C(NCc1nnc2c(C(F)(F)F)cc(Cl)cn12)c1cccs1	none
COc1cc2cc(C)c(SCC(=O)N3CCN(C(=O)c4ccco4)CC3)nc2cc1OC	none
CCN(CC)c1ccc(/C=N/NC(=O)c2ccoc2C)cc1	PKM2 inh 28.2µM
COc1ccc(-c2cc3nc(C)n(N)c(=O)c3s2)cc1	PKM2 inh 3.98µM
O=c1[nH]cc(I)cc1I	none
S=C(NC1CCCC1)N1CCN(C/C=C/c2ccccc2)CC1	none
Cc1ccc2[nH]c(=O)cc(C(=O)OC(C)C)c2c1	none
CN(C)c1ccc(N/C=C/C(=O)c2ccco2)cc1	PKM2 inh 14µM
NC(=O)COC(=O)/C=C/c1cccc(Br)c1	none
Cc1c(C(=O)N2CCOCC2)c(S(=O)(=O)Nc2ccc(OC(F)(F)F)cc2)c(C)n1C	none
Cc1cc(C(=O)N2CCCC(C(=O)c3cc(F)ccc3F)C2)c(C)o1 (stereo not given)	none
O=C(NCc1ccc(/C=c2\sc3n(c2=O)CCN=3)o1)C(=O)Nc1ccccc1	none
O=S(=O)(Nc1ccc2ccccc2n1)c1ccc2c(c1)CCO2	none
Cc1cccc(CN2CCN(c3nc4nonc4nc3NC3CC3)CC2=O)c1	none
CCOc1ccc(NC(c2ccccn2)c2oc(CO)cc(=O)c2O)cc1 (stereo not given)	none
COc1cccc(NC(=O)CSc2ccccn2)c1	none
O=C(Cn1nnc(-c2ccc3c(c2)OCO3)n1)NCc1ccccc1	none
O=C(CC(C(=O)NCc1ccccc1)c1nc2ccccc2c(=O)[nH]1)NCc1ccccc1 (stereo not given)	none
Fc1ccc(-n2ncc3c(SCc4cccnc4)ncnc32)cc1	none
CCOc1ccc(-c2nnc(SCC(=O)Nc3cc(C)on3)o2)cc1	none
O=[N+]([O-])c1cc2c(c(CSc3nnnn3-c3ccc(O)cc3)c1)OCOC2	none
O=C(N/N=C/c1ccc(F)cc1)c1cc(-c2ccco2)nc2ccccc12	none
Cc1cccc(/C(N)=N/OC(=O)c2ccc3c(c2)OCO3)c1	PKM2 inh 11.2µM
c1ccc2c(c1)Cc1cc3cc4c(cc3nc1-2)OCO4	PKM2 inh 8.91µM
COc1ccc(N2C(=O)CC(Sc3nnc(-c4ccccc4F)n3C)C2=O)cc1 (stereo not given)	none
CC1(C)SC(=S)N(c2ccccc2)C1/[N+]([O-])=C/c1cccc([N+](=O)[O-])c1 (stereo not given)	none
COc1cccc(-c2nnc(SCC(=O)Nc3cc(C)on3)o2)c1	none
Nc1ccc2nc(Cc3ccccc3)[nH]c2c1	none
Cc1cccc(OCc2nnc(SCC(=O)Nc3cccc(C(=O)N4CCOCC4)c3)n2C)c1	none
O=C(Nc1ccc(NC(=S)NC(=O)c2cccs2)cc1)c1ccco1	none
CC(NC(=O)Cc1cccs1)c1ccccc1 (stereo not given)	none
N#C/C(=C\Nc1ccc(Cl)cc1)S(=O)(=O)c1ccccn1	none
CCN(CC(=O)NCc1ccc(F)cc1)C(=O)/C=C/c1ccco1	none
COc1ccc2nc(C)cc(Nc3ccc(C)cc3)c2c1	none
O=C(/C=C/c1ccc(O)c(O)c1)O[C@H](Cc1ccc(O)c(O)c1)C(=O)O	none
Cc1[nH]n(-c2ccccc2)c(=S)c1C=Nc1ccc([N+](=O)[O-])cc1	PKM2 inh 11µM
NC(=O)COC(=O)CNC(=O)c1sc2ccccc2c1Cl	none
c1ccc2[nH]c(CSc3nnc(-c4ccncc4)o3)nc2c1	none
O=C(N/N=C/c1ccc([N+](=O)[O-])o1)c1ccccc1NS(=O)(=O)c1cccs1	none
CCOC(=O)c1sc(S(C)=O)c2c1CCc1conc1-2 (stereo not given)	none
CCOc1ccc(-c2ccc(SC)nn2)cc1	PKM2 inh 3.2µM
O=[N+]([O-])c1cccc(COc2ncnc3cc([N+](=O)[O-])ccc23)c1	none
O=C(Nc1nnc(SCc2ccc(F)cc2)s1)C1CC(=O)N(Cc2ccccc2)C1 (stereo not given)	none
O=C(O)CCc1ccc(-c2cccs2)n1CCc1ccccc1	none
O=C1COc2cc(S(=O)(=O)CCC(=O)N3CCCCC3)c(Cl)cc2N1	none
Cc1occc1C(=O)O/N=C(\N)c1ccccc1	PKM2 inh 7.1µM
